This is an account of results in PubChem BioAssay (NCATS).

Holding throughout (experiment): qHTS profiling for inhibitors of Plasmodium falciparum proliferation (AID 504749); also: nearly all actives have a fitted effect of over 60% in size
Common to all, as to settings: P. falciparum in erythrocytes, SYBR Green DNA, 72 h; series mostly up to 28.7 µM

In assay [1] the test system is CP291. In short, it runs like this:
(§1)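 Infected RBCs, 0.3% parasitemia/2.5% Hct final; cpd 72 h, 37 C, 5% CO2; lysis buffer with saponin/triton/SYBR Green I, o/n RT dark; FI 485/535; norm. to artemisinin (0.29 uM) and DMSO.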

The test system of assay [2] is CP297. In short, it runs like this: as §1
The subject of assay [3] is CP305. The method in brief: as §1
The subject of assay [4] is CP315. The method in brief:
as §1

Assay [5] concerns CP325. The method in brief: as §1
For assay [6], the system named is CP329. In short, it runs like this:
as §1

Assay [7] deals with CP335. The method in brief: as §1
Assay [8] has as its system DFO2036. In short, it runs like this:
as §1

Assay [9] deals with DIV14. The method in brief: as §1
The subject of assay [10] is DIV17. The method in brief:
as §1

In assay [11] the test system is DIV30. In short, it runs like this:
as §1

The subject of assay [12] is Dd2. The method in brief: as §1
Assay [13] relates to ECU. The method in brief:
as §1

Assay [14] has as its system FAB9. In short, it runs like this:
as §1

Assay [15] deals with GB4. In short, it runs like this:
as §1

Assay [16] deals with HB3. The method in brief:
as §1

The subject of assay [17] is ICS. The method in brief:
as §1

Assay [18] concerns JCK. The method in brief:
as §1

Assay [19] relates to N140. The method in brief:
as §1

In assay [20] the test system is P93_24. In short, it runs like this: as §1

Records with an inconclusive call do not appear. Calls of active or inactive are those of the source. Calls follow the shape of the dose curve; as a rule, active = well fitted inhibition curve with a large enough effect; inconclusive = small, poorly fitted or top-dose-only effect; inactive = flat fitted curve, though single readings scatter.
Potency is read from the fitted curve at half-maximal effect.

Consider `C[N+]1(CCCCC[N+]2(C)CCCC2)CCCC1`, for which the Potency result in assay [1], in assay [2], in assay [3], in assay [4], in assay [5] and in [6] was “inactive” each time. Further, the Potency entry in [7], in assay [8], in assay [9], in assay [10], in assay [11] and in assay [12] was “inactive” throughout. Further, the Potency result in assay [13], in [14], in assay [15], in assay [16], in [17] and in assay [18] was “inactive” in each case. Moreover, the Potency result in assay [19] and in assay [20] was “inactive” throughout.

As for `CCCCCCC[N+](CC)(CC)CCCCc1ccc(Cl)cc1`, the Potency in assay [1] was 1810 nM (active); in assay [2], 2030 nM (active); in assay [3] it was 572 nM (active); in [4], 2280 nM (active); in assay [5], 2280 nM (active); in [6] it was 1810 nM (active). Further, the Potency was 1810 nM (active) in assay [7]; 1780 nM (active) in assay [8]; 809 nM (active) in assay [9]; 809 nM (active) in assay [10]; 2280 nM (active) in [11]; 2000 nM (active) in [12]. The Potency in assay [13] was 1580 nM (active); in assay [14] it was 3550 nM (active); in [15], 721 nM (active); in assay [16], 2510 nM (active); in [17], 708 nM (active); in [18] it was 3160 nM (active). Also, the Potency in assay [19] was 2510 nM (active); in assay [20], 2240 nM (active).

On to `CC(=O)OCC(=O)NCCCOc1cccc(CN2CCCCC2)c1`, for which the Potency result in assay [1], in assay [2], in assay [3], in [4], in assay [5] and in assay [6] was “inactive” throughout. Besides, the Potency result in [7], in assay [8], in [9], in assay [10], in [11] and in [12] was “inactive” in each case. In addition, the Potency result in assay [13], in [14], in assay [15], in [16], in assay [17] and in assay [18] was “inactive” throughout. The Potency entry in [19] and in [20] was “inactive” in each case.

As to `Cc1c(F)c(N2CCNC(C)C2)cc2c1c(=O)c(C(=O)O)cn2C1CC1` (stereo not given), the Potency result in assay [1], in assay [2], in [3], in assay [4], in [5] and in assay [6] was “inactive” each time. The Potency result in assay [7], in assay [8], in [9], in [10], in [11] and in assay [12] was “inactive” throughout. The Potency result in assay [13], in assay [14], in assay [15], in [16], in assay [17] and in assay [18] was “inactive” throughout. Moreover, the Potency entry in [19] and in [20] was “inactive” each time.

In the case of `O=C(O)c1cc2cc(Cc3cccnc3)ccc2o1`, the Potency result in assay [1], in [2], in assay [3], in assay [4], in assay [5] and in assay [6] was “inactive” in each case. Further, the Potency entry in [7], in assay [8], in [9], in assay [10], in assay [11] and in assay [12] was “inactive” throughout. The Potency entry in [13], in assay [14], in [15], in [16], in assay [17] and in [18] was “inactive” throughout. Moreover, the Potency result in assay [19] and in assay [20] was “inactive” throughout.

In the case of `Cc1ncc(CSSCc2cnc(C)c(O)c2CO)c(CO)c1O`, the Potency result in [1], in [2], in [3], in assay [4], in assay [5] and in assay [6] was “inactive” in each case. Further, the Potency result in assay [7], in assay [8], in [9], in assay [10], in [11] and in assay [12] was “inactive” throughout. For the same compound, the Potency entry in [13], in [14], in assay [15], in assay [16], in assay [17] and in assay [18] was “inactive” each time. Moreover, the Potency result in assay [19] and in assay [20] was “inactive” in each case.

`CCC(=O)c1c(O)cc(O)cc1O`: the Potency result in assay [1], in [2], in [3], in [4], in assay [5] and in [6] was “inactive” throughout. The Potency result in [7], in assay [8], in assay [9], in [10], in assay [11] and in [12] was “inactive” throughout. The Potency entry in assay [13], in [14], in [15], in [16], in assay [17] and in assay [18] was “inactive” in each case. Also, the Potency entry in assay [19] and in assay [20] was “inactive” in each case.

On to `CCn1cc(C(=O)O)c(=O)c2cnc(N3CCCC3)nc21`, for which the Potency result in assay [1], in assay [2], in assay [3], in [4], in assay [5] and in assay [6] was “inactive” throughout. Also, the Potency entry in [7], in [8], in [9], in [10], in assay [11] and in assay [12] was “inactive” throughout. Moreover, the Potency result in assay [13], in assay [14], in [15], in assay [16], in [17] and in assay [18] was “inactive” in each case. For the same compound, the Potency entry in assay [19] and in assay [20] was “inactive” in each case.

Regarding `COc1cc(C(=S)N2CCOCC2)cc(OC)c1OC`, the Potency result in assay [1], in assay [2], in [3], in assay [4], in assay [5] and in [6] was “inactive” throughout. The Potency result in assay [7], in assay [8], in assay [9], in assay [10], in assay [11] and in [12] was “inactive” throughout. Besides, the Potency entry in assay [13], in assay [14], in assay [15], in assay [16], in [17] and in [18] was “inactive” in each case. In addition, the Potency entry in [19] and in [20] was “inactive” in each case.

As to `CCCCCCc1ccc(O)cc1O`, the Potency entry in assay [1], in assay [2], in assay [3], in assay [4], in assay [5] and in assay [6] was “inactive” each time. Besides, the Potency result in [7], in assay [8], in assay [9], in [10], in assay [11] and in assay [12] was “inactive” in each case. For the same compound, the Potency result in [13], in [14], in assay [15], in assay [16], in assay [17] and in assay [18] was “inactive” in each case. The Potency result in assay [19] and in [20] was “inactive” throughout.

`CC(C)(CO)[C@@H](O)C(=O)NCCCO`: the Potency entry in assay [1], in assay [2], in assay [3], in [4], in assay [5] and in assay [6] was “inactive” throughout. The Potency result in assay [7], in assay [8], in assay [9], in [10], in assay [11] and in assay [12] was “inactive” in each case. The Potency entry in assay [13], in [14], in [15], in assay [16], in [17] and in assay [18] was “inactive” each time. Moreover, the Potency entry in assay [19] and in assay [20] was “inactive” throughout.

For the compound `CC(C)(C)CC(C)(C)c1ccc(OCCOCC[N+](C)(C)Cc2ccccc2)cc1`, the Potency in assay [1] was 4780 nM (active); in assay [2], 4260 nM (active); in assay [3], 4780 nM (active); in assay [4] it was 4780 nM (active); in assay [5], 4780 nM (active); in assay [6], 4780 nM (active). Besides, the Potency is 1510 nM (active) in [7]; 3980 nM (active) in assay [8]; 3380 nM (active) in [9]; 4780 nM (active) in assay [10]; 4260 nM (active) in assay [11]; 4470 nM (active) in assay [12]. Moreover, the Potency in assay [13] is 5010 nM (active); in [14], 5010 nM (active); in [15] it was 3380 nM (active); in assay [16] it was 6310 nM (active); in assay [17], 1260 nM (active); in assay [18], 6310 nM (active). Also, the Potency in assay [19] is 3980 nM (active); in assay [20] it was 6310 nM (active).
